For 5 compounds, composite z-score, z-score and composite Z-score results are on record in PubChem BioAssay.

Test [1] deals with Human papillomavirus type 1a protein E7 (residues 44-93). Briefly: small molecules binding HPV E7 44-93 – biochemical, small-molecule microarray, residues 44-93, 635 nm fluorescence, primary screen (AID 1108).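 Further: E7 fragment applied at 1 µg/mL in TBST for 1 h at 4 C; score combines spot fluorescence with its signal to noise ratio.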 The conditions noted are these: fluorescence 635 nm, higher = more signal.
Test [2] can be described thus: hepatitis C replication reporter changes, two-sided – Huh7 cells, luciferase reporter, HCV replication inhibitor project, primary screen (AID 1109).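 Further: huh7 hepatoma cells harbouring a luciferase neomycin HCV replicon reporter; luciferase luminescence as measure of HCV replicon replication; test concentration not given here.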 The settings on record: Huh7 HCV replicon luciferase reporter, 48 h; higher = more signal. (Reporter assays use an easily measured gene product as a stand-in for the process of interest.)
The target of test [3] is Left-right determination factor 2 (Homo sapiens) (UniProt O00292). Briefly: small molecules binding LEFTY2 protein – biochemical, small-molecule microarray, 635 nm fluorescence scan, primary screen (AID 1110). The settings on record: higher = more signal.
Sequence of Left-right determination factor 2 (Homo sapiens) (O00292 whole entry, looked up): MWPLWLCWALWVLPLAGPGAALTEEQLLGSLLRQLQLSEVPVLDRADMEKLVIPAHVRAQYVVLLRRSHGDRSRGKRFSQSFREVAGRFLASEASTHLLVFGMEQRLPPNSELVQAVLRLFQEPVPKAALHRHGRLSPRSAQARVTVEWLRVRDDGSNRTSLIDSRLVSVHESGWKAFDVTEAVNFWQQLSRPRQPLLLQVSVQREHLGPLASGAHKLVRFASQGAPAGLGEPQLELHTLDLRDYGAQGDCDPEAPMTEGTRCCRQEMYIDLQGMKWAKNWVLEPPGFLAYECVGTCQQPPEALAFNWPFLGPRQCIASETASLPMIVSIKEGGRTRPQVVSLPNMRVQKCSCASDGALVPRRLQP
The target in test [4] is Calmodulin-1 (Homo sapiens) (UniProt P0DP23). Briefly: small molecules binding calmodulin-1 with EGTA – biochemical, small-molecule microarray, Cy5-labelled CALM1, profiling panel (AID 1111).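 Further: labelled calmodulin applied in Tris saline Tween buffer holding calcium plus EGTA and DTT.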 The conditions noted are these: Cy5-CALM1 binding fluorescence, higher = more signal.
The target is the same in test [5]. The test can be described thus: small molecules binding Ca-loaded calmodulin-1 – biochemical, small-molecule microarray, Cy5-labelled CALM1, plus calcium, artefact control for SMM control-protein annotation, profiling panel (AID 1112).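 Further: score merges spot fluorescence with signal to noise from triplicate slides.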 The settings on record: Cy5-CALM1 binding fluorescence, higher = more signal.
Test [6] is described as follows: probe aWnt5a binding to arrayed compounds – biochemical, biotinylated probe, 635/667 nm fluorescence, primary screen (AID 1113).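 Further: score merges 667 nm fluorescence intensity with signal-to-noise per printed feature.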 The conditions noted are these: small-molecule microarray, higher = more signal.
Test [7] is described as follows: probe aShh binding to arrayed compounds – biochemical, biotinylated probe, 635/667 nm fluorescence, primary screen (AID 1114).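 Further: probe is biotin-labelled aShh protein from a stem cell growth factor screen; measures binding of labelled protein to compounds printed on the slide; score merges feature fluorescence at 667 nm with signal-to-noise.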 The conditions noted are these: small-molecule microarray, higher = more signal.
The nature of test [8]: probe aNog binding to arrayed compounds – biochemical, biotinylated probe, 635/667 nm fluorescence, primary screen (AID 1115).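 Further: probe is biotinylated aNog protein used at 0.15 µg/mL for 1 h at 4 C; z-score combines 667 nm fluorescence of each spot with its signal to noise.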 The conditions noted are these: small-molecule microarray, higher = more signal.
The target in test [9] is Torsin-1A-interacting protein 1 (Homo sapiens) (UniProt Q5JTV8). The test can be described thus: compound microarray binding of lysate hLAP1 – cell lysate, small-molecule microarray, COS7 lysate, 635/667 nm fluorescence, primary screen (AID 1116). The settings on record: 635 nm fluorescence, higher = more signal.
Sequence of Torsin-1A-interacting protein 1 (Homo sapiens) (Q5JTV8 whole entry, looked up): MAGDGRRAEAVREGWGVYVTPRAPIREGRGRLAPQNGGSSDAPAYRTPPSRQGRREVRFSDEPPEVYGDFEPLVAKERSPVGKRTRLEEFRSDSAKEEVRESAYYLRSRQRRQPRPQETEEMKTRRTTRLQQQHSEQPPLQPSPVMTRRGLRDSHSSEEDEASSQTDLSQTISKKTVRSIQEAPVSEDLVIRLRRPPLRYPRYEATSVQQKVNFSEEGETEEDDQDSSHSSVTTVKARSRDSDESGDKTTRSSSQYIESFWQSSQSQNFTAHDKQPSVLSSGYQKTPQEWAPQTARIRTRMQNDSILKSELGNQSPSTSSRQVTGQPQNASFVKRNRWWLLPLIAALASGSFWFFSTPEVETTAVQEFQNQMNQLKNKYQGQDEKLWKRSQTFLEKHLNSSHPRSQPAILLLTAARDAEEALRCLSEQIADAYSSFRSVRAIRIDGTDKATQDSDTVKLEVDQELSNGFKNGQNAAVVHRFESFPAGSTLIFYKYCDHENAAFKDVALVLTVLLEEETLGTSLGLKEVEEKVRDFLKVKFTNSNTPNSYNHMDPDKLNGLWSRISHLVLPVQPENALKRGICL
The target in test [10] is Alpha-bungarotoxin (Bungarus multicinctus) (UniProt P60615). Briefly: compounds binding labelled alpha-BTX control protein – biochemical, small-molecule microarray, Alexa647 label, 635/667 nm fluorescence, artefact control for SMM control protein annotation, profiling panel (AID 1117). The conditions noted are these: alpha-BTX-A647 binding fluorescence, higher = more signal.
Sequence of Alpha-bungarotoxin (Bungarus multicinctus) (P60615 whole entry, looked up): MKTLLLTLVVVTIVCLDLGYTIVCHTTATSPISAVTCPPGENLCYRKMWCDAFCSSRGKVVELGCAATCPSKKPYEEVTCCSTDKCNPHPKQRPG

The next test concerns the target Albumin (Bos taurus) (UniProt P02769). Briefly: compounds binding labelled BSA control protein – biochemical, small-molecule microarray, Alexa647 label, 635/667 nm fluorescence, artefact control for SMM control protein annotation, profiling panel (AID 1118).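 Further: score merges 667 nm emission intensity and signal-to-noise per printed compound spot.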 The conditions noted are these: BSA-A647 binding, fluorescence 635 nm, higher = more signal.
Test [11] is described as follows: probe aXIP binding to arrayed compounds – biochemical, NeuroSMM set, 635/667 nm fluorescence, primary screen (AID 1119).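 Further: probe is the protein aXip251-270 applied at 1 µg/mL to compound-printed slides; binding of probe to printed compounds measured as 667 nm fluorescence plus signal to noise.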 The settings on record: small-molecule microarray, higher = more signal, called active from +8 up or from −8 down.
A short description of test [12]: probe aNOTCH3 binding on compound microarray – biochemical, small-molecule microarray, 635/667 nm fluorescence, primary screen (AID 1120).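 Further: probe is a biotin-tagged antibody raised against NOTCH3 rather than NOTCH3 protein; score merges spot fluorescence near 667 nm with spot signal to noise.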 The settings on record: higher = more signal.
A short description of test [13]: probe aNOTCH2 binding on compound microarray – biochemical, small-molecule microarray, 635/667 nm fluorescence, primary screen (AID 1121).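 Further: score merges feature fluorescence read at 667 nm with its signal to noise.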 The conditions noted are these: higher = more signal.
The target of test [14] is Carbonic anhydrase 2 (Homo sapiens) (UniProt P00918). Briefly: compounds binding carbonic anhydrase 2 – biochemical, small-molecule microarray, Alexa647-labelled CAII, profiling panel (AID 1122). The settings on record: CAII-A647 binding fluorescence, higher = more signal.
The nature of test [15]: COS7 lysate on small-molecule microarray, probe aHis, 635 nm (AID 1123).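 Further: z-score combines 667nm fluorescence intensity with signal-to-noise per printed compound spot.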 The settings on record: COS7 cell lysate, fluorescence, higher = more signal.
The nature of test [16]: probe aLAP1 signal on lysate-treated microarray – cell lysate, small-molecule microarray, COS7 lysate, primary screen (AID 1124).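 Further: lysate comes from COS7 cells expressing LAP1 and is applied at 0.3 µg/mL; score merges spot fluorescence near 667 nm with signal-to-noise over triplicate slides.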 The conditions noted are these: probe aLAP1, fluorescence, higher = more signal.
In a further test the test system is Sam68 (KHDRBS1). The test can be described thus: compounds binding KHDRBS1 protein – biochemical, small-molecule microarray, 635 nm fluorescence, primary screen (AID 1125).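 Further: score merges 667 nm channel intensity with signal to noise over triplicate slides.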 The settings on record: higher = more signal.
For test [17], the system named is Chordin-like protein 2 (CHRDL2). Briefly: compounds binding chordin-like 2 – biochemical, small-molecule microarray, 635 nm fluorescence, primary screen (AID 1126).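 Further: printed compound slides probed with Chrdl2 protein at 4 µg/mL for 1 h at 4 C; score merges 667 nm emission intensity with signal to noise over three replicate slides.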 The settings on record: fluorescence 635 nm, higher = more signal.
Test [18] concerns the target Concanavalin-A (Canavalia ensiformis) (UniProt P02866). Briefly: compounds binding concanavalin A lectin – biochemical, small-molecule microarray, Alexa647 label, 635 nm, artefact control for SMM control protein annotation, primary screen (AID 1127).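 Further: z combines 667 nm emission intensity with signal-to-noise across three replicate slides.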 The settings on record: ConA-A647 binding fluorescence, higher = more signal.

Values joined by “and” are separate entries in the source; they are usually repeats but may differ in a detail not shown here. Equal entries are not always repeated. Active and inactive are the calls of the source.

Sequence of Albumin (Bos taurus) (P02769 whole entry, looked up): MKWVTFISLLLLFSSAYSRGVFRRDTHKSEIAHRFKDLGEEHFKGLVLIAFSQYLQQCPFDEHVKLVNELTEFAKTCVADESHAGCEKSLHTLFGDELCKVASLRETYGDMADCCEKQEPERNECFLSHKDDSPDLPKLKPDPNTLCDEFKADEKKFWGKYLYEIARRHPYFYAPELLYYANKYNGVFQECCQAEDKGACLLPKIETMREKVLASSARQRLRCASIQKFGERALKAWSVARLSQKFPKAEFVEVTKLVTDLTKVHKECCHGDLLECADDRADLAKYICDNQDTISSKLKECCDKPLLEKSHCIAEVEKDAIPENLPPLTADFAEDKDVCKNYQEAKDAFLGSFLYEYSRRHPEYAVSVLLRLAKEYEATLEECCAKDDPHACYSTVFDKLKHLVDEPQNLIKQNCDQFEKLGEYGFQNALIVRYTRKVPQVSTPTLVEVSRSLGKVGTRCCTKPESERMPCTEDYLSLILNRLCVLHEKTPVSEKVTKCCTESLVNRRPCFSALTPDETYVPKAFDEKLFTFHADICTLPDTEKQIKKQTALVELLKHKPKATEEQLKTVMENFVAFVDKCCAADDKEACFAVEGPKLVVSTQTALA
Sequence of Concanavalin-A (Canavalia ensiformis) (P02866 whole entry, looked up): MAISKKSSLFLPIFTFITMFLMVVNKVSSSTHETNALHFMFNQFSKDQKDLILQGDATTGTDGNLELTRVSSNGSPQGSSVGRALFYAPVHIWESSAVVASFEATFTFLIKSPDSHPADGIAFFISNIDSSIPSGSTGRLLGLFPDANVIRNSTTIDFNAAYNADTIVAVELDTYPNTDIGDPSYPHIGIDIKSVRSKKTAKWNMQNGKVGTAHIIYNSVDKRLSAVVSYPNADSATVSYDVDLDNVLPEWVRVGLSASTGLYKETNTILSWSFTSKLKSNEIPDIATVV

In the case of `C=C[C@@H](C)[C@@H](O)c1ccc(O)c2ccccc12`, the composite z-score in test [1] was -0.719 and -0.288; in [3], -1.21 and -0.861; in test [4] it was -0.878 and -0.992; in test [5], -0.36 and -0.903; in test [6], -0.146 and -0.236; in [7], 0.23 and -0.214. Moreover, the composite z-score in test [8] was -0.337 and -0.411; in test [9] it was -0.802 and 0.0066; in [10] it was -1.29 and 1.65; in the test with Albumin (Bos taurus), -0.154 and -0.436; in test [12] it was -0.413 and -0.52; in test [13], -0.232 and -0.193. Further, the composite z-score in test [14] was 0.0119 and 0.72; in test [15] it was -0.024 and 0.351; in [16], -0.237 and -0.0579; in the test with Sam68 (KHDRBS1), -0.785 and -0.587; in test [17], -0.0684 and 0.351; in test [18], -0.419 and -0.81. In addition, the z-score in [2] is -1.55 and -2.15. For the same compound, the composite Z-score in test [11] is -0.014 (inactive) and 0.196 (inactive).
Turning to `C=C[C@@H](C)[C@H](O)c1ccc(O)c2ccccc12`, the composite z-score is -0.54 and -1.74 in [1]; 0.265 and -0.863 in [3]; -1.27 and -1.29 in test [4]; -1.21 and -1.19 in test [5]; -0.224 and -0.283 in test [6]; -0.0035 and -0.0709 in test [7]. Besides, the composite z-score is -0.157 and -0.299 in [8]; -0.444 and -0.659 in [9]; -0.286 and -0.508 in test [10]; -0.0066 and 0.457 with Albumin (Bos taurus); -0.209 and -0.454 in [12]; -0.247 and -0.223 in [13]. Besides, the composite z-score in test [14] is -0.211 and -0.59; in test [15], 0.294 and -0.0874; in test [16] it was 0.279 and -0.559; in the test on Sam68 (KHDRBS1), -0.309 and -1.66; in [17], 1.34 and 0.0548; in test [18], -0.418 and -1.3. Besides, the z-score in test [2] was -0.857 and -0.0113. Moreover, in [11], the composite Z-score is 0.342 (inactive) and 0.259 (inactive).
Regarding `COC(=O)[C@@]1(Cc2ccccc2)[C@H]2c3cc(C(=O)N(C)C)n(C[C@H](O)CO)c3C[C@H]2CN1C(=O)c1ccccc1`, the composite z-score in test [1] was 1.13 and -0.569; in test [3] it was -0.724 and 0.396; in [4] it was 0.205 and 2.39; in [5], 0.696 and 0.624; in [6], -0.0346 and 0.0297; in test [7] it was 1.03 and 0.0469. Moreover, the composite z-score was 0.373 and 1.04 in [8]; 2.36 and 1.1 in test [9]; -0.33 and 0.13 in test [10]; 0.4 and 1.14 in the test with Albumin (Bos taurus); 0.0208 and 0.52 in [12]; 0.0538 and 0.261 in [13]. Besides, the composite z-score in [14] is 0.897 and 0.841; in test [15] it was 3.13 and 1.27; in test [16], 0.562 and 0.966; in the test with Sam68 (KHDRBS1), -0.278 and -0.421; in [17], -0.138 and -0.519; in test [18], -0.148 and -0.0788. Further, in test [2], the z-score is -0.38 and -0.668. Moreover, the composite Z-score in [11] was -0.506 (inactive) and -0.574 (inactive).
As for `CCCC[C@@H]1CN2[C@@H](CC[C@@H](C)[C@@H]2c2ccc(Br)cc2)C(=O)O1`, the composite z-score is 1.27 and 1.07 in [1]; 0.379 and 0.292 in test [3]; 0.0614 and 0.32 in test [4]; -0.242 and -0.217 in test [5]; -0.152 and -0.13 in [6]; 0.0756 and -0.0553 in [7]. The composite z-score is -0.198 and 0.121 in test [8]; 0.0865 and -0.0158 in test [9]; 0.439 and 0.105 in test [10]; 0.604 and 0.712 with Albumin (Bos taurus); 0.0293 and -0.0219 in [12]; -0.104 and -0.164 in test [13]. The composite z-score in [14] was 0.284 and 0.282; in test [15] it was 1.22 and 0.595; in test [16], -0.0028 and 0.498; in the test with Sam68 (KHDRBS1), 1.1 and 0.929; in [17], 0.306 and 0.0739; in test [18], 0.402 and 0.987. In test [2], the z-score was -1.44 and -0.195. Also, in test [11], the composite Z-score was 0.548 (inactive) and 0.14 (inactive).
`C[N+](C)(C)CCCCNC(=O)[C@@H]1C[C@@H]2C(=O)N[C@@H](CCCC[N+](C)(C)C)C(=O)N2[C@@H]1c1cccc(OCCO)c1`: the composite z-score in [1] was 0.845 and 0.331; in test [3], 1.59 and 1.49; in test [4], -1.47 and -1.67; in test [5], -2.01 and -0.543; in [6], -0.0758 and 0.048; in test [7] it was 0.23 and -0.0232. The composite z-score was -0.12 and 0.0139 in test [8]; 2.23 and 1.62 in test [9]; -0.257 and 1.62 in test [10]; -0.916 and -0.121 with Albumin (Bos taurus); 0.197 and 0.129 in [12]; -0.0066 and -0.0861 in test [13]. In addition, the composite z-score in test [14] is 0.389 and 0.799; in [15] it was 1.19 and 2.25; in test [16], 0.0458 and 1.65; in the test with Sam68 (KHDRBS1), 1.31 and 0.767; in [17], 1.56 and 1.47; in [18] it was 1.13 and 0.657. Further, the z-score in test [2] is -0.552 and -0.848. The composite Z-score in [11] was 0.104 (inactive) and 2 (inactive).
